Test results from PubChem BioAssay AID1508602 (The Scripps Research Institute Molecular Screening Center, 2020).
Among all 650,000 compounds or so, about 6,800 (1%) were called active. What follows is part of a selection rich in actives, with near analogues and random picks from the rest. A number with no mark means an inactive call. Cut-off read from the data, not from the text of the source: active = activation above about 4.9%; inactive = the rest.

Molecular target: G-protein coupled receptor 151 (Homo sapiens) (UniProt Q8TDV0)
Sequence (Q8TDV0 whole entry, looked up): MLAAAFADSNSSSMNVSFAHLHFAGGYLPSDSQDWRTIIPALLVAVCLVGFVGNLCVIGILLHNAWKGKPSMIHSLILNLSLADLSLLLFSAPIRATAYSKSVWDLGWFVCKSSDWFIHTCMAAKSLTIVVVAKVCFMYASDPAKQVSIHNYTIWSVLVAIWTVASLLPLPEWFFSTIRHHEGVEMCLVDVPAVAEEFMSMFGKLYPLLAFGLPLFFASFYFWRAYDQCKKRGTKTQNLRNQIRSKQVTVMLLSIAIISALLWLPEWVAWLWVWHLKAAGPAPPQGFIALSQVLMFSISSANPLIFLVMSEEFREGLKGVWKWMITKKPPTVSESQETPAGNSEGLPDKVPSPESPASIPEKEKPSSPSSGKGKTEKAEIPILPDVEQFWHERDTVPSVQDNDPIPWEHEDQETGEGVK
Assay: activators of human GPR151, primary screen, cell-based, PathHunter beta-arrestin, luminescence (AID 1508602);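 note: 0% = median of compound wells and 100% = cells with positive control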
Conditions: PathHunter beta-arrestin GPR151 cells, at 11.2 µM, hits give high values

Row | SMILES | activation
1 | Cn1c(SCCN2CCCCC2)nnc1C1CCN(C/C=C/c2ccco2)CC1 | 1.24%
2 | CCOc1ccc(OCCOCCN2CC(C)OC(C)C2)cc1 (centres undefined) | -1.18%
3 | O=C(CSc1ccc(F)cc1)Nc1cccc2ccccc12 | 7.44% (active)
4 | Cc1ccc(OCCN2CCNCC2)cc1C | -1.28%
5 | Cc1sc(NC(=O)Cc2ccc([N+](=O)[O-])cc2)c(C#N)c1-c1ccccc1 | -0.519%
6 | CC(=O)c1cccc(-c2nc(Nc3ccc(Oc4ccccc4)cc3)c3ncn(-c4ccsc4)c3n2)c1 | 5.34% (active)
7 | CCN(CC)c1nc(Nc2cc(OC)c(OC)c(OC)c2)nc(N2CCOCC2)n1 | 5.49% (active)
8 | Cc1ccc2c(CNCc3ccccc3Cl)c(C(=O)O)n(Cc3ccccc3)c2c1 | 2.57%
9 | CCCN1CCC(N2CCN(c3cccc(Cl)c3)CC2)CC1 | -0.685%
10 | CC(C)Cn1c(=O)c2c(nc3n2CCCN3c2ccc(Br)cc2)n(C)c1=O | -0.288%
11 | COc1ccc(NS(=O)(=O)c2cc3c4c(c2)CC(=O)N4CCC3)cc1Cl | 3.82%
12 | COc1cc(-c2cc(-c3ccccc3)nc3sc(C(=O)O)c(N)c23)cc(OC)c1OC | 0.0436%
13 | CC(C)C(=O)NC(C)c1nnc2n1CCN(Cc1cccc3ncccc13)CC2 (centres undefined) | 0.68%
14 | COc1ccc(NC(=O)/C(C#N)=C/c2ccccc2[N+](=O)[O-])cc1 | 0.536%
15 | CCc1ccc(S(=O)(=O)NCCOc2cc(N3CCOCC3)ncn2)cc1 | 5.88% (active)
16 | CC(=O)Oc1cc2c(C(=O)NCCN3CCOCC3)c(C)oc2c2ccccc12 | 7.59% (active)
17 | CCOc1cc(C#N)ccc1OCC(=O)NCc1ccc2c(c1)OCO2 | -0.667%
18 | Cc1ccc(C2=NN(C(=O)CCC(=O)O)C(c3ccc(C)cc3)C2)cc1 (centres undefined) | -1.19%
19 | Cn1c(SCC(=O)NCc2cccs2)nnc1C1CC1 | 0.896%
20 | C=CCC(CC=C)(NC(=O)c1ccc([N+](=O)[O-])cc1)c1ccccc1 | 2.8%
21 | Clc1ccccc1C1C=C(c2ccc(I)cc2)Nc2nnnn21 (centres undefined) | 13.5% (active)
22 | CCc1ccc(N2N=C(C)/C(=C/c3ccc(-c4ccc(S(N)(=O)=O)cc4)o3)C2=O)cc1 | -0.641%
23 | O=C(NCCc1ccccn1)c1cn2ccsc2n1 | 0.225%
24 | Cc1ccc(N2C(=O)CC(NCCc3ccccc3F)C2=O)cc1 (centres undefined) | 0.306%

Row | SMILES | activation
25 | Cc1ccc(S(=O)(=O)C2(C(=O)Nc3ccc([N+](=O)[O-])cn3)CC2)cc1 | 0.544%
26 | COc1ccc(S(=O)(=O)Oc2ccc(Cl)c3cccnc23)cc1OC | 2.28%
27 | C=CCn1c(=O)c2ccc(C(=O)NCc3ccc4c(c3)OCO4)cc2n(CC(N)=O)c1=O | 10.5% (active)
28 | CCOC(=O)C1=CN(c2ccc(C)cc2)C=C(C(=O)OCC)C1c1ccc(Cl)c(Cl)c1 | 1.19%
29 | CCOC(=O)NCCCN1CCN(c2ccccc2)CC1 | 1.63%
30 | CCCCc1ccc(N=Cc2nc(-c3cccc4ccccc34)oc2O)cc1 | 7.67% (active)
31 | CC1=C(C(=O)OCC2CCCO2)C(c2ccccc2F)C2=C(CCCC2=O)N1 (centres undefined) | 0.289%
32 | COc1ccc(N2CCN(C(CNS(=O)(=O)c3c(C)cc(C)cc3C)c3cccnc3)CC2)cc1 (centres undefined) | 0.0567%
33 | CC(C)Nc1cc(N2CCC3(CC2)OCCO3)c2noc3c2c1C(=O)c1ccccc1-3 | 3.8%
34 | COc1ccc(C2=NN(C(=O)c3ccccc3Cl)C(c3cccc(OC)c3OC)C2)cc1OC (centres undefined) | -0.321%
35 | COC(=O)c1ccccc1NC(=O)C1=CC(c2cccc(OC)c2)=NS(=O)(=O)N1C | 2.65%
36 | CC(C)NC(=O)CSc1nccn1Cc1ccco1 | 0.992%
37 | CC/C(=N\N=C1/NC(=O)C(CC(=O)O)S1)c1ccc(C)cc1 (centres undefined) | -1.1%
38 | CC1CCN(C(=O)C2CCCN2c2nnc(N3CCCC3=O)s2)CC1 (centres undefined) | 0.834%
39 | C(=N\N1CCN(c2ccccn2)CC1)/C1=C(N2CCOCC2)C(=C/c2ccccc2)/CC1 | 6.77% (active)
40 | COc1ccc(C2=NN(C(=O)c3cc(OC)c(OC)c(OC)c3)C(c3ccc(Cl)cc3)C2)cc1OC (centres undefined) | 7.04% (active)
41 | O=C(/C=C/c1cccc([N+](=O)[O-])c1)Nn1c(-c2cccs2)nc2ccccc2c1=O | 1.05%
42 | C=CCN(c1ccc(C(=O)Nc2cc(C)cc(C)c2)cc1)S(C)(=O)=O | -0.236%
43 | O=C(O)c1cccc(-n2[nH]c(=O)ccc2=O)c1 | -1.37%
44 | CCC1C(=O)NCCN1Cc1ccc2c(c1)CN(Cc1c[nH]c3ccccc13)CCO2 (centres undefined) | 5.37% (active)
45 | CCn1cc(CNC(=S)Nc2cc(OC)ccc2OC)cn1 | -1.23%
46 | COCCCNCc1c(C(=O)O)n(Cc2ccccc2F)c2cc(OC)ccc12 | 1.64%
47 | CCOC(=O)c1cc2cc(-c3c(C)oc4cc(OC(C)=O)ccc4c3=O)ccc2o1 | 6.66% (active)
48 | O=C(CSc1nnc(NC(=O)CCc2ccccc2)s1)NCc1ccc(F)cc1 | -2.57%

Row | SMILES | activation
49 | COc1ccccc1C(=O)N1CCN2C(=O)CN(C)C(=O)[C@H]2C1 | 1.54%
50 | CCC(CC)C(=O)Nc1cccc(C(=O)N2CCCC2)c1 | 5.74% (active)
51 | C=CCN(c1ccc(C(=O)Nc2ccc(OCc3ccccc3)cc2)cc1)S(C)(=O)=O | 5% (active)
52 | COc1cc(C(=O)NCCC(=O)NCC2COc3ccccc3O2)cc(OC)c1OC (centres undefined) | -0.141%
53 | Cc1cc(CN(C)Cc2nc(NCC3CCCO3)c3ccc(Cl)cc3n2)on1 (centres undefined) | -0.552%
54 | CCOc1ccc(-c2nn(-c3ccccc3)cc2C2C(C(=O)OCc3ccccc3)=C(C)NC(C)=C2C(=O)OCc2ccccc2)cc1 | 1.89%
55 | NC(=O)c1c(NC(=O)c2ccccc2F)sc2c1CCCCCC2 | 1.12%
56 | COc1ccc(N2C(=O)C3CCCN3C2c2cc(OC)c(OC)cc2OC)cc1 (centres undefined) | -1.11%
57 | COc1cccc2c1OCC(CN1CCN(C3CCCCC3)C(CCO)C1)=C2 (centres undefined) | 2.61%
58 | Cc1ccc(N2C(=O)CC(NCc3ccc(F)cc3)C2=O)cc1 (centres undefined) | -0.0057%
59 | CC(=O)Nc1ccc(NC(=O)/C=C\C(=O)O)cc1C | 2.3%
60 | CC(C)CC(=O)Nc1ccc(NC(=O)CC(C)C)c(Cl)c1 | 0.466%
61 | CN(C)C(=O)c1cc(-c2cn[nH]c2)ccc1NC(=O)OCc1ccccc1 | 0.0349%
62 | O=C1Cc2cc(S(=O)(=O)Nc3ccc(C(F)(F)F)cc3)cc3c2N1CCC3 | -0.781%
63 | COc1ccc(C(=O)C2CCCN(S(=O)(=O)c3cccc(C)c3)C2)c(C)c1 (centres undefined) | 5.47% (active)
64 | COc1cc(C2Nc3cc(C)c(C)cc3NC3=C2C(=O)CC(C)(C)C3)cc(OC)c1OC (centres undefined) | 0.742%
65 | COc1ccc(Br)cc1C(=O)NCC1COc2ccccc2O1 (centres undefined) | 5.44% (active)
66 | Cc1cc(Cl)ccc1OCc1nc(-c2ccccc2)no1 | 1.48%
67 | COc1ccccc1C1N=C(c2ccc(C)cc2)CC(c2cc(Cl)ccc2O)N1 (centres undefined) | 1.39%
68 | Cc1ccc(C)c(CN2CCC(n3nccc3NC(=O)C(C)(C)C)CC2)c1 | 5.02% (active)
69 | CCCC(C)NS(=O)(=O)c1ccc(OCC(=O)OC)cc1 (centres undefined) | 0.348%
70 | COc1nc(Nc2ccccc2)nc(-c2ccc(C(=O)NC3CC3)cc2)n1 | 0.979%
71 | CC1Cc2ccccc2N1S(=O)(=O)c1nnc(NC(=O)c2ccc(F)cc2)s1 (centres undefined) | -0.611%
72 | CC/C(Cc1ccccc1)=N\NC(=O)c1ccccc1 | -1.22%

Row | SMILES | activation
73 | CC12c3ccccc3C(c3ccccc31)C1C(=O)N(c3ccc(C(=O)O)cc3)C(=O)C12 (centres undefined) | -0.384%
74 | NC1=NC(=O)/C(=C/c2ccccc2C(F)(F)F)S1 | -0.392%
75 | CCOc1ccc(NC(=O)CN2CCN(CC(N)=O)CC2)cc1 | 0.536%
76 | Cc1nc2ccccc2c(=O)n1-c1ccc(OC(F)(F)C(F)F)cc1 | -0.339%
77 | O=C(N/N=C\C=C\c1ccccc1)c1ccccn1 | 8.89% (active)
78 | Cc1nn(C)c(C)c1-c1nc(Nc2ccc(Oc3ccccc3)cc2)c2ncn(-c3ccsc3)c2n1 | 0.158%
79 | Cc1cccc(NC(=O)/C(=C\c2ccco2)NC(=O)c2ccccc2Br)c1 | 2.08%
80 | CCOC(=O)c1c(-c2ccc([N+](=O)[O-])cc2)csc1NC(=O)c1ccccc1 | -1.07%
81 | CS(=O)(=O)N(CC(=O)Nc1ccc(F)cc1F)c1ccc(F)cc1 | 7.88% (active)
82 | COc1ccc(NC(=O)c2ccc(F)c3ccccc23)cc1 | 0.361%
83 | Cc1ccccc1-n1c(C)cn2c3c(=O)n(CC(N)=O)c(=O)n(C)c3nc12 | 0.26%
84 | Cc1cc(=O)[nH]c(SCC(=O)Nc2ccccn2)n1 | 0.382%
85 | CCc1nnc2n1N(C(C)=O)C(c1ccc3c(c1)CCCC3)=C(C(C)=O)S2 | 8.6% (active)
86 | COc1ccc(-c2nc(N)c3[nH]cnc3n2)cc1 | -0.0768%
87 | COc1ccc(C(=O)C2CCN(CC(N)=O)CC2)cc1 | -1.68%
88 | CC(NS(=O)(=O)c1ccc([N+](=O)[O-])cc1)C(=O)N/N=C/c1ccc(O)cc1 (centres undefined) | 0.173%
89 | COc1ccc(-n2ccnc2SCC(=O)Nc2ccc(C)cc2)cc1 | 1.88%
90 | COc1cc(C2C3=C(CCCC3=O)NC3=C2C(=O)CCC3)cc(Cl)c1O | 1.16%
91 | O=C(O)c1ccc(-c2nc(-c3cccs3)c(-c3cccs3)[nH]2)cc1 | 1.43%
92 | CC(C)(C)C1CCC(=NNC(=O)C(=O)NCCc2ccccc2)CC1 (centres undefined) | 6.69% (active)
93 | CCCCN(C)CCCN(Cc1ccco1)C(=S)Nc1ccc(Cl)c(C)c1 | -0.264%
94 | CC(CO)(CO)NC(=S)NC(=O)c1ccccc1 | -2.1%
